Reference: the supplement of paper PMC10646978
± gives the standard deviation.

Columns and labels:
Conditions in all cases: modulator concentration 10 µM
[1] = tested on: RAW-Dual (murine macrophage reporter line); test: NF-kB reporter (SEAP) activity fold change vs agonist alone; higher = enhanced NF-kB activity
Summary of the method: (§1)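 In 384-well plates holding 50 000 RAW-Dual murine macrophage reporter cells per well, compound at 10 μM final was pre-incubated for 1 hour at 37 °C, after which a PRR agonist was added overnight. Supernatant SEAP read with QUANTI-Blue at 620 nm absorbance reported NF-κB, and Lucia luciferase read with QUANTI-Luc luminescence reported IRF. Fold change values come from dividing each reporter signal by the mean of agonist-only control wells on the same plate, averaged over replicate plates with propagated errors.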

[2] = tested on: RAW-Dual (murine macrophage reporter line); test: IRF reporter (Lucia luciferase) activity fold change vs agonist alone; higher = enhanced IRF activity
Summary of the method: as §1

[3] = tested on: RAW-Dual (murine macrophage reporter line); test: viability score (confluency relative to resting cells, overnight) (fraction); higher = more viable, active = viable (0.7 or more)
Summary of the method: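 In 384-well plates, RAW-Dual macrophages received compound at a final 10 μM overnight. Two confluency masks were then made with IncuCyte software from IncuCyte images of all imaged wells. The viability score is defined as confluency relative to resting cells. Passing the cutoff required both masks to lie above 70% of resting cells.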

[4] = agonist: CpG ODN 1826 0.5 ug/mL

Compound	NF-kB reporter [1, 4]	NF-kB reporter ([1]; agonist: LPS 0.1 ug/mL)	NF-kB reporter ([1]; agonist: MPLA […])	IRF reporter ([2]; agonist: 3'3'-cGAMP 10 ug/mL)	IRF reporter ([2]; agonist: LPS 0.1 ug/mL)	IRF reporter ([2]; agonist: MPLA […])	viability score [3]
COc1ccc(CNCc2cccc3ccccc23)c(OC)c1	0.108 ± 0.013	0.586 ± 0.065	0.607 ± 0.063	0.968 ± 0.076	1.21 ± 0.12	1.36 ± 0.22	0.354 (inactive)
C#CCCCCCCCCCCCC(=O)CC(O)COC(C)=O (configuration not stated)	0.822 ± 0.073	0.338 ± 0.034	0.808 ± 0.022	0.176 ± 0.019	0.878 ± 0.098	0.81 ± 0.15	0.849 (active)
CCN(CC)Cc1ccc(Nc2ccnc3cc(Cl)ccc23)cc1O.Cl.Cl	0.998 ± 0.1	0.874 ± 0.065	0.908 ± 0.085	0.988 ± 0.055	1.09 ± 0.19	1.04 ± 0.16	1.04 (active)
CC(C)(C)c1ccc(C(=O)CCCN2CCC(OC(c3ccccc3)c3ccccc3)CC2)cc1	0.99 ± 0.25	1.05 ± 0.081	1.02 ± 0.073	0.646 ± 0.024	1.18 ± 0.23	1.21 ± 0.13	1 (active)
CC(=NNC(N)=S)C1=CC(C)(C)CCC1	0.744 ± 0.061	0.985 ± 0.062	1.06 ± 0.13	0.462 ± 0.012	1.17 ± 0.19	0.978 ± 0.2	1.01 (active)
COc1ccc(CNC23CC4CC(CC(C4)C2)C3)cc1OC	0.937 ± 0.072	0.899 ± 0.13	0.891 ± 0.092	0.959 ± 0.03	1.1 ± 0.23	1.1 ± 0.17	1.01 (active)
C[C@H](NC(=O)C(=O)Nc1ccccc1C(C)(C)C)C(=O)N[C@@H](CC(=O)O)C(=O)COc1c(F)c(F)cc(F)c1F	1.32 ± 0.33	0.434 ± 0.023	1.69 ± 0.12	0.51 ± 0.037	0.839 ± 0.14	1.07 ± 0.14	0.606 (inactive)
Cc1ccc2c(c1)C(=O)CC(O)(C(F)F)O2 (configuration not stated)	0.922 ± 0.073	1 ± 0.067	0.954 ± 0.062	0.764 ± 0.12	0.984 ± 0.089	0.959 ± 0.14	1 (active)
Cc1cc(C(=O)NNCc2ccccc2)no1 [Prestw-795]	1.09 ± 0.18	1.18 ± 0.11	0.992 ± 0.076	0.958 ± 0.026	1.06 ± 0.24	1.29 ± 0.14	0.997 (active)
CCc1ccc(NC(=O)CSc2nc3c([nH]c4ccccc43)c(=O)n2C)cc1	0.809 ± 0.053	0.745 ± 0.06	0.776 ± 0.061	1 ± 0.08	1.13 ± 0.14	1.07 ± 0.18	0.483 (inactive)
Clc1ccc(Nc2nc3nonc3nc2NC2C3CC4CC(C3)CC2C4)cc1 (configuration not stated)	1.15 ± 0.12	1.15 ± 0.07	1.2 ± 0.096	0.702 ± 0.27	1.32 ± 0.17	1.15 ± 0.16	0.931 (active)
CCc1ccc(OCCSc2nc3ccccc3n2CCO)cc1	0.776 ± 0.075	1.08 ± 0.07	0.927 ± 0.073	0.986 ± 0.03	1.33 ± 0.15	1.13 ± 0.09	1.01 (active)
Cc1cc(CCNC(=O)c2cc3ccccc3s2)nn1C	1.2 ± 0.12	1.07 ± 0.082	0.991 ± 0.064	0.82 ± 0.032	1.03 ± 0.06	0.993 ± 0.16	0.997 (active)
COC(=O)c1ccccc1NC(=O)CCc1ccc(Oc2cc([N+](=O)[O-])cc([N+](=O)[O-])c2)cc1	1.22 ± 0.11	1.08 ± 0.079	1.13 ± 0.072	0.431 ± 0.054	1.03 ± 0.17	0.766 ± 0.17	1.01 (active)
CC1=CCCC(=O)C2CC(C)(C)C2CC1 (configuration not stated)	0.95 ± 0.13	0.857 ± 0.11	0.89 ± 0.083	0.876 ± 0.031	1.05 ± 0.15	1.05 ± 0.3	1.05 (active)
CCOC(=O)C1CCCN(S(=O)(=O)c2ccc(F)cc2)C1 (configuration not stated)	1.07 ± 0.12	1.1 ± 0.11	0.97 ± 0.059	0.964 ± 0.06	1.3 ± 0.18	1.02 ± 0.3	0.983 (active)
CN(C)CCCN(C(=O)Cc1ccc(F)cc1)c1nc2ccc(Cl)cc2s1.Cl	0.447 ± 0.029	0.503 ± 0.079	1.08 ± 0.1	0.799 ± 0.035	0.714 ± 0.066	2.19 ± 0.47	0.0615 (inactive)
Cc1cc2nc(SCc3cc4c(cc3Cl)OCO4)[nH]c2cc1C	0.749 ± 0.065	0.976 ± 0.047	0.91 ± 0.094	0.636 ± 0.042	1.2 ± 0.083	1.25 ± 0.12	1.01 (active)

Compound	NF-kB reporter [1, 4]	NF-kB reporter ([1]; agonist: LPS 0.1 ug/mL)	NF-kB reporter ([1]; agonist: MPLA […])	IRF reporter ([2]; agonist: 3'3'-cGAMP 10 ug/mL)	IRF reporter ([2]; agonist: LPS 0.1 ug/mL)	IRF reporter ([2]; agonist: MPLA […])	viability score [3]
Cc1cc(CCNC(=O)c2nc3ccccc3s2)nn1C	1.1 ± 0.062	0.978 ± 0.12	0.978 ± 0.053	0.953 ± 0.052	1.02 ± 0.048	0.943 ± 0.29	1 (active)
O=c1c(O)c(-c2ccc(O)c(O)c2)oc2cc(O)cc(O)c12	1.06 ± 0.26	1.04 ± 0.093	1.47 ± 0.12	0.356 ± 0.021	1.08 ± 0.23	1.12 ± 0.14	0.982 (active)
CC(=O)N1CCC(C(=O)NCc2cccnc2-c2cnn(C)c2)CC1	1.02 ± 0.11	1.06 ± 0.11	0.903 ± 0.099	1.04 ± 0.095	1.18 ± 0.074	1.15 ± 0.25	0.995 (active)
O=[N+]([O-])c1ccc(CSc2nc3ccccc3[nH]2)cc1	0.971 ± 0.076	0.87 ± 0.048	1.01 ± 0.024	0.834 ± 0.048	1.02 ± 0.13	1.12 ± 0.11	0.995 (active)
CCCC1CC(C(=O)NC(C(C)O)C2OC(SC)C(O)C(O)C2O)N(C)C1.Cl (configuration not stated)	0.947 ± 0.073	0.93 ± 0.072	0.924 ± 0.099	0.956 ± 0.031	1.24 ± 0.11	1.32 ± 0.17	1.04 (active)
COC(=O)C1=CN(CC2CCCO2)C=C(C(=O)OC)C1c1ccc2c(c1)OCO2 (configuration not stated)	1.03 ± 0.12	1.1 ± 0.093	1.02 ± 0.071	1.07 ± 0.036	1.46 ± 0.16	1.12 ± 0.089	1.01 (active)
O=c1ccc(-c2ccncc2)nn1CC1CCN(CC(F)(F)F)CC1	0.924 ± 0.046	0.973 ± 0.077	0.955 ± 0.051	0.858 ± 0.043	0.884 ± 0.07	0.832 ± 0.17	0.964 (active)
O=C(c1cc2cc(F)ccc2s1)N1CCc2ncncc2C1	1.05 ± 0.099	1.03 ± 0.083	0.898 ± 0.063	0.927 ± 0.064	1.23 ± 0.14	1.12 ± 0.3	1.01 (active)
Clc1ccccc1C1Nc2cccc3cccc(c23)N1	1.04 ± 0.092	0.898 ± 0.091	0.867 ± 0.084	0.684 ± 0.06	0.967 ± 0.14	0.792 ± 0.14	0.97 (active)
Nc1ncnc2c1ncn2[C@@H]1O[C@H](CO)[C@@H](O)[C@@H]1O	1.15 ± 0.095	0.941 ± 0.047	1.02 ± 0.053	0.953 ± 0.067	0.983 ± 0.077	1.02 ± 0.12	0.991 (active)
Cc1ncc(CC(=O)N2CCC(c3ccccc3F)S(=O)(=O)CC2)s1 (configuration not stated)	0.93 ± 0.041	0.961 ± 0.1	0.959 ± 0.053	0.983 ± 0.074	0.985 ± 0.14	0.998 ± 0.27	1.01 (active)
CC(C)(C)NCC(O)COc1cccc2c1C[C@H](O)[C@H](O)C2 (some centres not stated)	1.03 ± 0.091	0.97 ± 0.051	0.971 ± 0.034	0.892 ± 0.05	0.976 ± 0.032	0.961 ± 0.11	0.981 (active)
COc1ccc(OCCSc2nc3ccccc3n2CCO)cc1	1.01 ± 0.094	1.09 ± 0.12	1.09 ± 0.031	1.35 ± 0.55	1 ± 0.063	1.05 ± 0.14	0.992 (active)
CCC(C)(Oc1ccc(C2(c3ccc(OC(C)(CC)C(=O)O)cc3)CCCCC2)cc1)C(=O)O (configuration not stated)	1.14 ± 0.26	1.09 ± 0.39	0.919 ± 0.063	0.946 ± 0.037	1.29 ± 0.44	1.24 ± 0.093	0.986 (active)
O=C(NCCc1cn2ccccc2n1)c1ccccc1Br	0.964 ± 0.069	0.943 ± 0.12	1.03 ± 0.056	1 ± 0.048	1.2 ± 0.25	1.24 ± 0.32	0.975 (active)
NNC(=O)CN1C(=O)C2CC=C(Cl)CC2C1=O (configuration not stated)	0.984 ± 0.062	0.976 ± 0.085	0.954 ± 0.035	0.999 ± 0.088	1.06 ± 0.058	0.917 ± 0.18	0.999 (active)
COC(C)(CNC(=O)CSc1ccc(F)cc1)c1cccc(Cl)c1 (configuration not stated)	1.11 ± 0.4	1.07 ± 0.11	1.01 ± 0.074	0.973 ± 0.082	0.992 ± 0.13	1.12 ± 0.32	0.987 (active)
O=C(Oc1ccc2oc(=O)sc2c1)c1ccccc1	0.969 ± 0.2	0.917 ± 0.091	0.862 ± 0.1	0.325 ± 0.017	1.26 ± 0.13	1.36 ± 0.22	0.632 (inactive)
